Results reported in PubChem BioAssay (NCI).
Compounds without any hit were thinned out: in the full panel of roughly 83,000, 20% have a hit.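 Cell lines were cultured in 96-well plates, exposed to a single compound concentration, and assessed for percent growth 48 hours later.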 Activity calls are given as the source filed them. The calls were made as follows: active = growth percent below 10; inactive = the rest.

Key:
Experiment in all cases: NCI-60 one-dose screen, 48 h (100 = growth as untreated, 0 = no growth, -100 = all killed)
Conditions in all cases: 10 µM
NCI-H23 lung = test system: NCI-H23 lung
NCI-H226 lung = test system: NCI-H226 lung
NCI-H322M lung = test system: NCI-H322M lung
NCI-H460 lung = test system: NCI-H460 lung
HOP-92 NSCLC = test system: HOP-92 NSCLC
NCI-H522 lung = test system: NCI-H522 lung
A549/ATCC NSCLC = test system: A549/ATCC NSCLC
786-0 renal = test system: 786-0 renal
COLO 205 colon = test system: COLO 205 colon
HOP-62 NSCLC = test system: HOP-62 NSCLC

Measured: growth

O=C(/C=C/Nc1ccc(F)cc1F)c1ccc2c(c1)Nc1ccccc1S2
inactive: NCI-H23 lung 70.3% | NCI-H226 lung 53.2% | NCI-H322M lung 89.3% | NCI-H460 lung 55.4% | HOP-92 NSCLC 85.5% | NCI-H522 lung 75% | A549/ATCC NSCLC 81% | 786-0 renal 88.1% | COLO 205 colon 80.6%

Nc1nc(Nc2ccccc2)nn1Cc1c(Cl)cccc1Cl
inactive: NCI-H23 lung 34.1% | NCI-H322M lung 51.8% | HOP-62 NSCLC 60.6% | NCI-H460 lung 24.8% | NCI-H522 lung 21.1% | A549/ATCC NSCLC 43.1% | 786-0 renal 27.8% | COLO 205 colon 33.2%
active: HOP-92 NSCLC -17.4%

N#Cc1c(NC(=O)c2ccc(C(F)(F)F)c(Cl)c2)sc2c1CCC(=O)C2
inactive: NCI-H322M lung 39.7% | A549/ATCC NSCLC 19.3%
active: NCI-H23 lung -60.9% | NCI-H226 lung -26.4% | NCI-H460 lung -10.1% | HOP-92 NSCLC -55.3% | NCI-H522 lung -71.2% | 786-0 renal -48.2% | COLO 205 colon -94%

O=C(Nc1nc2ccc([N+](=O)[O-])cc2s1)Nc1cc(Cl)ccc1I
active: NCI-H23 lung -53.2% | NCI-H226 lung -50.9% | NCI-H322M lung -9.64% | NCI-H460 lung -2.31% | HOP-92 NSCLC -32.5% | NCI-H522 lung -52.8% | A549/ATCC NSCLC -9.31% | 786-0 renal -49.4% | COLO 205 colon -98.1%

CC(=C(c1ccc(OCCCN(C)C)cc1)c1ccc(OCCCN(C)C)cc1)c1ccccc1
active: NCI-H23 lung -97.9% | NCI-H226 lung -81.5% | NCI-H322M lung -100% | NCI-H460 lung 3.15% | HOP-92 NSCLC -76.4% | NCI-H522 lung -84.6% | A549/ATCC NSCLC -73.1% | 786-0 renal -44% | COLO 205 colon -85.9%

O=c1[nH]n(C(=S)N/N=C/c2ccc(F)cc2)c(=O)c2ccccc12
inactive: NCI-H23 lung 75.3% | NCI-H226 lung 71.9% | NCI-H322M lung 83.9% | HOP-92 NSCLC 77% | NCI-H522 lung 70% | A549/ATCC NSCLC 82.4% | 786-0 renal 76.5% | COLO 205 colon 105%

Cc1cc(C(F)(F)F)ccc1C(=O)Nc1sc2c(c1C#N)CCC(=O)C2
inactive: NCI-H322M lung 29.8% | A549/ATCC NSCLC 30% | 786-0 renal 12.7%
active: NCI-H23 lung -28.3% | NCI-H226 lung -13% | NCI-H460 lung 4.71% | HOP-92 NSCLC -64.4% | NCI-H522 lung -62.9% | COLO 205 colon -94.4%

COC1=C[C@@]23CCC(=O)N2CCc2cc4c(cc2[C@H]3[C@H]1OC(=O)C(C)(C)O)OCO4
inactive: NCI-H23 lung 95.6% | NCI-H226 lung 93.2% | NCI-H322M lung 101% | NCI-H460 lung 115% | HOP-92 NSCLC 92% | NCI-H522 lung 95.6% | A549/ATCC NSCLC 102% | 786-0 renal 95.7% | COLO 205 colon 120%

CC(=O)Nc1ccc(-c2cn(-c3cccc(C(=O)Nc4cc(C(F)(F)F)cc(C(F)(F)F)c4)c3)nn2)cn1
active: NCI-H23 lung -68.6% | NCI-H226 lung -68% | NCI-H322M lung -15.6% | NCI-H460 lung -71.6% | HOP-92 NSCLC -52% | NCI-H522 lung -11.2% | A549/ATCC NSCLC -26.1% | 786-0 renal -42.8% | COLO 205 colon -62.2%

O=C(c1ccc(Cl)cc1)C1[C@H](c2ccccc2Br)[C@@H](c2ccccc2)NC12C(=O)Nc1ccc(Br)cc12 (stereo not given in full)
active: NCI-H23 lung 3.35% | NCI-H460 lung 2.66% | HOP-92 NSCLC 4.57% | NCI-H522 lung -24.4% | A549/ATCC NSCLC 0.826% | 786-0 renal -2.24% | COLO 205 colon -49.6%
inactive: NCI-H226 lung 12.5% | NCI-H322M lung 41.6%

C=C(C)[C@@H]1CC[C@]2(C)[C@H](CC=C3[C@@H]4CC(C)(C)CC[C@]4(C(=O)N4CCOCC4)CC[C@]32C)[C@@]1(C)CCCN
active: NCI-H23 lung -82.2% | NCI-H226 lung -80.5% | NCI-H322M lung -98.9% | HOP-92 NSCLC -77.1% | NCI-H522 lung -91.6% | A549/ATCC NSCLC -84.1% | 786-0 renal -79.3% | COLO 205 colon -92.8%

CN1C(=O)/C(=C/c2nccs2)SC1=S
inactive: NCI-H23 lung 80.8% | NCI-H226 lung 87.2% | NCI-H322M lung 83.7% | NCI-H460 lung 91% | HOP-92 NSCLC 92.4% | NCI-H522 lung 77.7% | A549/ATCC NSCLC 98.5% | 786-0 renal 105% | COLO 205 colon 119%

O=c1[nH]c2ccccc2cc1CSc1ccc(Nc2nccc(-c3ccc(C(F)(F)F)cc3)n2)cc1
inactive: NCI-H23 lung 35.3% | NCI-H322M lung 23.8% | NCI-H522 lung 28.3% | COLO 205 colon 18%
active: NCI-H226 lung -27.2% | NCI-H460 lung 2.12% | HOP-92 NSCLC -1.46% | A549/ATCC NSCLC -16.8% | 786-0 renal -49.7%

Nc1nc(Nc2ccc(Cl)cc2)nn1Cc1cccc(Br)c1
active: HOP-92 NSCLC -9.09%
inactive: NCI-H23 lung 31.7% | NCI-H226 lung 41.5% | NCI-H322M lung 44.7% | NCI-H460 lung 17.9% | NCI-H522 lung 27.6% | A549/ATCC NSCLC 45% | 786-0 renal 37.4% | COLO 205 colon 24.7%

O=c1oc2ccc(-c3ccc(F)cc3F)cc2c(=O)n1-c1ccc(F)c(Cl)c1
active: NCI-H23 lung -49.8% | NCI-H226 lung -24.8% | NCI-H322M lung -1.73% | NCI-H460 lung -0.567% | HOP-92 NSCLC -22% | NCI-H522 lung -17.7% | A549/ATCC NSCLC 8.87% | 786-0 renal 7.54% | COLO 205 colon 7.64%

COc1ccc2[nH]c(O)c(N=NC(=O)COc3ccc(NC(=O)Nc4ccc(Cl)c(Cl)c4)cc3)c2c1
active: NCI-H23 lung -80.4% | NCI-H226 lung -75.6% | HOP-92 NSCLC -47.4% | NCI-H522 lung -90% | A549/ATCC NSCLC -54.5% | 786-0 renal -33.2% | COLO 205 colon -49.3%
inactive: NCI-H322M lung 16.6% | NCI-H460 lung 15.5%

OCc1[nH]nc2cc(Nc3ncc4ccc(Br)c(OC5CCC(O)CC5)c4n3)ccc12 (stereo not given)
inactive: HOP-92 NSCLC 20.9%
active: NCI-H23 lung -88.8% | NCI-H226 lung -2.72% | NCI-H322M lung -17.9% | NCI-H460 lung 2.31% | NCI-H522 lung -31.2% | A549/ATCC NSCLC 4.04% | 786-0 renal -26% | COLO 205 colon -76.9%

O=C(Nc1ccc(I)cc1F)c1cc(-c2ccc(F)cc2F)ccc1O
inactive: 786-0 renal 16.7%
active: NCI-H23 lung -22% | NCI-H226 lung -7.15% | NCI-H322M lung 6.19% | NCI-H460 lung 2% | HOP-92 NSCLC -26.3% | NCI-H522 lung -9.59% | A549/ATCC NSCLC 9.86% | COLO 205 colon -35.6%

O=C(CNc1nc(-c2ccccc2)cs1)Nc1ccccc1
active: NCI-H23 lung -86.4% | NCI-H322M lung -96.2% | HOP-62 NSCLC -62.9% | NCI-H460 lung -11.4% | HOP-92 NSCLC -8.88% | NCI-H522 lung -81.6% | A549/ATCC NSCLC 7.05% | 786-0 renal -25.5% | COLO 205 colon -83.8%

OCCNc1oc(-c2ccccc2)nc1[P+](c1ccccc1)(c1ccccc1)c1ccccc1
active: NCI-H23 lung 8.3% | NCI-H226 lung 1.88% | NCI-H460 lung 5.2% | HOP-92 NSCLC -22.6% | NCI-H522 lung 2.33% | COLO 205 colon -52.8%
inactive: NCI-H322M lung 55.3% | A549/ATCC NSCLC 45.8% | 786-0 renal 21.2%

C/C(=C\c1ccc(O)cc1O)c1ccc2ccc(O)cc2[o+]1
inactive: NCI-H23 lung 45.8% | NCI-H226 lung 66.2% | NCI-H322M lung 78.1% | NCI-H460 lung 56.8% | HOP-92 NSCLC 83.8% | NCI-H522 lung 55% | 786-0 renal 52.9% | COLO 205 colon 116%

O=S(=O)(Nc1ncccn1)c1ccc(-n2c(-c3ccc(Br)cc3)nc(-c3ccccc3)c2-c2ccccc2)cc1
inactive: NCI-H23 lung 22.5% | NCI-H226 lung 26% | NCI-H322M lung 64.1% | NCI-H460 lung 31.7% | HOP-92 NSCLC 11.4% | NCI-H522 lung 74.5% | A549/ATCC NSCLC 34.9% | 786-0 renal 34.5% | COLO 205 colon 124%

O=C(Cn1nc(-c2ccccc2)ccc1=O)NNC(=S)NC1CCCCC1
inactive: NCI-H23 lung 105% | NCI-H226 lung 105% | NCI-H322M lung 99.6% | NCI-H460 lung 136% | HOP-92 NSCLC 116% | NCI-H522 lung 104% | A549/ATCC NSCLC 114% | 786-0 renal 105% | COLO 205 colon 135%

Cc1ccn2c(C(=O)c3ccccc3)cc(-c3cc(-c4ccc(N(C)C)cc4)c(C#N)c(N)n3)c2c1
inactive: NCI-H23 lung 46.1% | NCI-H226 lung 16.7% | NCI-H322M lung 75.1% | NCI-H460 lung 56% | HOP-92 NSCLC 23.6% | NCI-H522 lung 79.4% | A549/ATCC NSCLC 45.9% | 786-0 renal 21% | COLO 205 colon 66.2%

O=C(CSc1nnc(-c2ccc3nc(-c4ccc(Cl)cc4)[nH]c3c2)o1)Nc1ccc(Cl)cc1
active: NCI-H23 lung -73.9% | NCI-H226 lung -68.8% | NCI-H322M lung -66.5% | NCI-H460 lung -51.3% | HOP-92 NSCLC -6.37% | NCI-H522 lung -45.1% | 786-0 renal -76.8% | COLO 205 colon 7.13%

O=C(NO)c1ccc(CNC(=O)[C@H]2Cc3c([nH]c4ccccc34)[C@H](c3ccccc3)N2)cc1
inactive: NCI-H23 lung 34% | NCI-H226 lung 64.2% | NCI-H322M lung 43.2% | NCI-H460 lung 27.7% | A549/ATCC NSCLC 50.6% | 786-0 renal 53.9%
active: HOP-92 NSCLC -2.26% | NCI-H522 lung -8.88% | COLO 205 colon -55.5%

N#Cc1ccc(NC(=O)CSc2ccc(-c3ccc(Br)cc3)nn2)cc1
inactive: NCI-H23 lung 51.3% | NCI-H226 lung 44.8% | NCI-H322M lung 76.6% | HOP-92 NSCLC 70.2% | NCI-H522 lung 52% | A549/ATCC NSCLC 64.7% | 786-0 renal 80.2% | COLO 205 colon 112%

COc1cccc(C(N)=Nc2ccc(OCCCCCCn3cncn3)cc2)c1
inactive: NCI-H23 lung 21.1% | NCI-H322M lung 60.5% | HOP-62 NSCLC 20.7% | NCI-H460 lung 28.1% | HOP-92 NSCLC 79.3% | A549/ATCC NSCLC 26.5% | 786-0 renal 40.9%
active: NCI-H522 lung -2.45%

O=C(c1ccc(O)cc1)C1[C@H](c2ccc(Br)cc2)[C@@H](c2ccccc2)NC12C(=O)Nc1ccccc12 (stereo not given in full)
active: NCI-H23 lung 7.68% | NCI-H460 lung 2.57% | HOP-92 NSCLC 8.1% | COLO 205 colon -46.4%
inactive: NCI-H226 lung 43.5% | NCI-H322M lung 51.6% | NCI-H522 lung 32.4% | A549/ATCC NSCLC 29.5% | 786-0 renal 16.3%
